# Out of some 2,300 compounds screened, about 330 (14%) showed activity. The list is a sample of the results. A number with no mark means an inactive call.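 The calls were made as follows: active = median modified Z-score above 1.96; inactive = 1.96 or below.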
# Test system: HepG2 Srxn1-GFP reporter cells (+30 nM CDDO-Me)
# Test: Srxn1-GFP intensity median modified Z-score relative to plate median; higher = stronger NRF2 / oxidative stress reporter activation, active = hit call of the paper
# Conditions: 10 µM; exposure time: 24h
# In short: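 Per-cell cytoplasmic GFP was measured on confocal images of formaldehyde-fixed, Hoechst-stained HepG2 Srxn1-GFP BAC reporter cells, excluding images with fewer than 100 cells. Before this, the cells (20,000 per well, 96-well plates) were co-exposed for 24 h to compound at 10 μM and an NRF2 activator at 30 nM with ≤0.1% DMSO, in three replicate plates. Each value is the median over replicates of the per-plate modified Z-score of GFP intensity. That score was scaled with 1.4826 × median absolute deviation.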
row,Compound,Srxn1-GFP intensity median modified Z-score
1,CC(=O)c1c(O)c(C)c(O)c2c1OC1=CC(=O)C(C(C)=O)C(=O)C12C (stereo unspecified) [euspeclibcmpd1449],12.3 (active)
2,Cc1ccc(C(=O)c2ccc(CC(=O)O)n2C)cc1 [euspeclibcmpd2405],0.508
3,O=C(O)CCCN1C(=O)c2cccc3cccc(c23)C1=O [euspeclibcmpd1803],-0.0255
4,Cc1c(N=c2[nH]cccc2C(=O)O)cccc1C(F)(F)F [euspeclibcmpd1313],0.328
5,CC(O)CN1CCN(CC(=O)O)CCN(CC(=O)O)CCN(CC(=O)O)CC1 (stereo unspecified) [euspeclibcmpd2179],-0.14
6,N#Cc1ccc(C(c2ccc(C#N)cc2)n2cncn2)cc1 [euspeclibcmpd693],-0.19
7,COC(=O)C[C@H]1C(C)(C)[C@@H](OC(C)=O)C2CC3C4CC(=O)O[C@@H](c5ccoc5)[C@]4(C)CCC3[C@@]1(C)C2=O (stereo partly drawn) [euspeclibcmpd1596],1.31
8,N=c1[nH]c(=O)c2c([nH]1)=NCC(CNc1ccc(C(=O)N[C@H](CCC(=O)O)C(=O)O)cc1)N=2 (stereo partly specified) [euspeclibcmpd1474],0.016
9,N=c1[nH]cnc2[nH]cnc12 [euspeclibcmpd349],-0.183
10,COc1cc(OC)c2c(=O)cc(-c3ccccc3)oc2c1 [euspeclibcmpd1677],0.503
11,N=c1ccn2c(n1)O[C@@H]1[C@@H](O)[C@H](CO)O[C@@H]12 [euspeclibcmpd1164],0.441
12,C=CC1=C(C(=O)O)N2C(=O)C(NC(=O)C(=NO)c3csc(=N)[nH]3)C2SC1 (stereo unspecified) [euspeclibcmpd718],-0.455
13,COc1[nH]c(=N)nc2c1ncn2C1OC(CO)C(O)C1O (stereo unspecified) [euspeclibcmpd1835],-0.349
14,COc1ccc(-c2coc3c4c(c(CC=C(C)C)c(OC)c3c2=O)OC(C)(C)C=C4)cc1OC [euspeclibcmpd2197],-0.274
15,CC(=O)Oc1ccc2c(C)cc(=O)oc2c1 [euspeclibcmpd2400],-0.419
16,CC1(C)SC2C(NC(=O)C(C(=O)O)c3ccccc3)C(=O)N2C1C(=O)O (stereo unspecified) [euspeclibcmpd2333],0.114
17,CON=C(C(=O)NC1C(=O)N2C(C(=O)O)=C(C[N+]3(C)CCCC3)CSC12)c1csc(=N)[nH]1 (stereo unspecified) [euspeclibcmpd504],35.8 (active)
18,CC1=C(SC2CNC(C(=O)N(C)C)C2)C(C(=O)O)N2C(=O)[C@H]([C@@H](C)O)[C@@H]12 (stereo partly specified) [euspeclibcmpd460],-0.758
19,OC(COC(c1ccccc1)c1ccccc1)CN1CCN(/C=C/Cc2ccccc2)CC1 (stereo unspecified),0.401
20,N=c1ccn(C2CSC(CO)O2)c(=O)[nH]1 (stereo unspecified) [euspeclibcmpd613],-0.762
21,COc1ccc2c(C)cc(=O)oc2c1 [euspeclibcmpd1528],-0.287

row,Compound,Srxn1-GFP intensity median modified Z-score
1,CC(=O)O[C@@H]1C[C@@]2(C)C(CC[C@@H]2C(C)=O)C2CC=C3CC(=O)CC[C@]3(C)C21 (stereo partly specified) [euspeclibcmpd1433],0.0291
2,CC(O)Cn1cnc2c1c(=O)n(C)c(=O)n2C (stereo unspecified) [euspeclibcmpd1230],0.0469
3,COc1cc(-c2coc3cc(O)c(OC)c(O)c3c2=O)cc(O)c1OC [euspeclibcmpd1394],1.24
4,CC(C)NCC(O)COc1ccc(CC(N)=O)cc1 (stereo unspecified) [euspeclibcmpd387],-0.166
5,CC(=O)CC(c1ccccc1)c1c(O)c2ccccc2oc1=O (stereo unspecified) [euspeclibcmpd321],5.96 (active)
6,CCn1c(O)c(-c2ccccc2)[nH]c1=O [euspeclibcmpd780],-0.504
7,O=C1C=Cc2c(c(O)c3ccccc3c2O)C1=O [euspeclibcmpd1683],0.752
8,CCC(=O)O[C@]1(C(=O)CCl)[C@@H](C)CC2C3CC=C4CC(=O)C=C[C@]4(C)[C@@]3(F)[C@@H](O)C[C@@]21C (stereo partly specified) [euspeclibcmpd633],0.492
9,CC(C)=CCCC1(C)C=Cc2c(O)c3c(c(CC=C(C)C)c2O1)OC12C(=CCCC1C(C)(C)O[C@@]2(C=CC(C)C(=O)O)C(=O)O)C3=O (stereo partly specified) [euspeclibcmpd1701],6.67 (active)
10,Cc1nc2ccccc2n1Cc1ccc(Cl)cc1 [euspeclibcmpd2199],5.5 (active)
11,CC(=O)NC1C(O)OC(CO)C(O)C1O (stereo unspecified) [euspeclibcmpd1995],-0.204
12,CCCCCN(C)CCC(O)(P(=O)(O)O)P(=O)(O)O [euspeclibcmpd2308],-0.118
13,O=C(O)[C@H](O)[C@@H](O)[C@H](O)[C@H](O)CO [euspeclibcmpd2450],0.571
14,C[C@]12C=CC(=O)CC1=CCC1C3C[C@@H](O)[C@](O)(C(=O)CO)[C@@]3(C)C[C@H](O)[C@@]12F (stereo partly drawn) [euspeclibcmpd302],-0.809
15,COc1ccc(/C=C2/COc3ccc(Br)cc3C2=O)cc1O,1.17
16,O=c1cc(-c2ccccc2)oc2cc(O)ccc12 [euspeclibcmpd1489],-0.269
17,CC1C(=O)CCC2[C@]3(C)CC[C@@]4(C)C5CC(C)(C)CC[C@]5(C)CC[C@]4(C)C3CC[C@]12C (stereo partly specified) [euspeclibcmpd1606],-0.261
18,CN1CCc2c(c3ccccc3n2Cc2ccccc2)C1 [euspeclibcmpd1060],-0.511
19,O=C(O)[C@]1(O)C[C@@H](O)[C@@H](O)[C@H](O)C1 [euspeclibcmpd1500],-0.119
20,NC(=O)C(c1ccccc1)(c1ccccc1)C1CCN(CCc2ccc3c(c2)CCO3)C1 (stereo not drawn) [euspeclibcmpd914],-0.0168

# Reference: the supplement of paper PMC10498489
